Data on 77 compounds can be found in PubChem BioAssay.

Residues, ends and D or L forms follow the SMILES beside them. *: point of attachment. Cbz = O=C(OCc1ccccc1)*; CH2Cl = ClC*

The target of assay [1] is Tumor necrosis factor receptor superfamily member 10B (Homo sapiens) (UniProt O14763). Put plainly: caspase-8 TRAIL sensitization, hit retest, confirmation, cell-based, NB7+caspase-8, with/without TRAIL, luminescence panel (AID 651596). The settings on record: NB7 neuroblastoma + caspase-8, TRAIL sensitization, luminescence viability, with TRAIL, mean of runs, at 10 µM, stronger effect = higher value.
Chain of Tumor necrosis factor receptor superfamily member 10B (Homo sapiens) (O14763 whole entry, looked up): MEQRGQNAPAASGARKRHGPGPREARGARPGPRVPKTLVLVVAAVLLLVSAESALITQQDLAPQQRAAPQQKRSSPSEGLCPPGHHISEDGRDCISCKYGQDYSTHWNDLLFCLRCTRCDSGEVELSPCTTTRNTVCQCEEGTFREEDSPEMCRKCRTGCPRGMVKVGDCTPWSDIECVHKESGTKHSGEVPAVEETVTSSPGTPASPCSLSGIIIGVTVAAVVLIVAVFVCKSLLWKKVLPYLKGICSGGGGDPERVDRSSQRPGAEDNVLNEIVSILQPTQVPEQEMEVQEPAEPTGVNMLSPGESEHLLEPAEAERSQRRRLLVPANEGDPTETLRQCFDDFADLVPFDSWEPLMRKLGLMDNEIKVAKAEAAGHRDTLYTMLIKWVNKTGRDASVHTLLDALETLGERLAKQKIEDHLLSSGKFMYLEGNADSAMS

Assay in assay [2]: as above
To be noted: NB7 neuroblastoma + caspase-8, without TRAIL, luminescence viability, without TRAIL, mean of runs, at 10 µM.

`C=CCc1ccccc1OCC(=O)N/N=C/c1ccc(OC(C)=O)cc1OC(C)=O`: the activity in assay [1] is -0.55%; in assay [2] it was 27.2%.

As for `CC(=O)Nc1ccc(NC(=O)CSc2nnc(NC(=O)c3ccccc3F)s2)cc1`, the activity in assay [1] was found to be 69.5%; in assay [2], 63.9%.

Consider `O=C(CCN1C(=O)c2ccccc2C1=O)Nc1ccc(-c2nc3ccccc3s2)cc1`, for which the activity in assay [1] came to 44.4%; in assay [2], 41.9%.

As for `COc1ccc(C[C@H](N)C(=O)N[C@H]2[C@@H](O)[C@H](n3cnc4c(N(C)C)ncnc43)O[C@@H]2CO)cc1`, the activity was 98.4% in assay [1] and 99.2% in assay [2].

`COc1cccc(C(=O)Oc2c(CN3CCOCC3)cc(Cl)c3cccnc23)c1`: the results for the activity in assay [1] and in assay [2] were 49% and 60.3%, respectively.

For the compound `Cc1cc(C)nc(NC(=O)/C=C/c2ccc3c(c2)OCO3)c1`, the activity came to 70.2% in assay [1] and 75.5% in assay [2].

As to `CCC(OC(=O)c1ccc(S(C)(=O)=O)c([N+](=O)[O-])c1)C(=O)NC1C2CC3CC(C2)CC1C3` (centres undefined), the activity in assay [1] came out at 79.5%; in assay [2] it was 97.7%.

Consider `COc1ccc(CN(C(=O)CSc2nnc(-c3ccccc3C)o2)c2ccc(F)cc2)cc1`, for which the activity was found to be 97.9% in assay [1] and 97.3% in assay [2].

`O=C(CCl)N=c1sccn1Cc1ccc(Cl)cc1Cl`: the results for the activity in assay [1] and in assay [2] were 99.3% and 99.2%, respectively.

Turning to `O=C(Nc1ccc2c(c1)OCCO2)c1cc2ccccc2o1`, the values for the activity in assay [1] and in assay [2] were 82% and 76.8%, respectively.

As to `COc1cccc(C(=O)Cn2c(=N)n(C)c3ccccc32)c1`, the figures for the activity in assay [1] and in assay [2] were 65.8% and 66.2%, respectively.

On to `O=C(Nc1ccccn1)c1ccc2c(c1)OCCO2`, for which the activity in assay [1] is 49.8%; in assay [2], 47.5%.

`Clc1ccc2nc(-c3ccccc3)cn2c1`: the activity in assay [1] was 72.7%; in assay [2], 74.1%.

With `Cc1cccc(/C=N/Nc2nncc3ccccc23)c1`, the activity amounted to 80.9% in assay [1] and 69.2% in assay [2].

With `COc1cc(NCCCCC(C)N)c2nccc(C)c2c1` (centres undefined), the results for the activity in assay [1] and in assay [2] were 38% and 45.6%, respectively.

In the case of `Cc1ccc(C(=O)Oc2ccc(C(=O)COC(=O)c3cnccn3)cc2)cc1`, the figures for the activity in assay [1] and in assay [2] were 19.9% and 31.6%, respectively.

Turning to `O=C(N/N=C/c1cccnc1)c1ccc2c(c1)OCCO2`, the figures for the activity in assay [1] and in assay [2] were 76.2% and 67%, respectively.

With `CCC(=O)Nc1ccc2oc(-c3cccc(C)c3)nc2c1`, the activity stood at 57.2% in assay [1] and 55.7% in assay [2].

`O=C(Nc1nc2ccccc2[nH]1)c1ccccc1`: the figures for the activity in assay [1] and in assay [2] were 88% and 84.5%, respectively.

On to `COc1cccc(Nc2nc(N)nc(CCl)n2)c1`, for which the values for the activity in assay [1] and in assay [2] were 98.4% and 92%, respectively.

With `CCc1nnc(NC(=O)CSc2nc(C)cc(C)c2C#N)s1`, the activity stood at 81.2% in assay [1] and 80% in assay [2].

Take `CS/C(Nc1cc(Cl)ccc1Cl)=C(/C#N)C(=O)c1ccco1`: the activity stood at 60.1% in assay [1] and 65.6% in assay [2].

In the case of `Cc1onc(C(=O)N2CCN(C(c3ccccc3)c3ccccc3)CC2)c1[N+](=O)[O-]`, the results for the activity in assay [1] and in assay [2] were 99.8% and 97%, respectively.

As to `CC(C)CC(NC(=O)OCc1ccccc1)C(=O)NC(Cc1ccccc1)C(=O)CCl` (stereo not drawn) (Cbz-Leu-Phe-CH2Cl; configuration not given here), the activity in assay [1] stood at 62.3%; in assay [2], 98%.

With `OCC1OC(n2cnc3c(=S)nc[nH]c32)CC1O` (centres undefined), the results for the activity in assay [1] and in assay [2] were 31.4% and 35.7%, respectively.

As for `Nc1ccc(-c2nc3ncccc3o2)c(Cl)c1`, the values for the activity in assay [1] and in assay [2] were 43.9% and 32.2%, respectively.

Turning to `C/C(=N\NC(=O)c1ccncc1)c1cccc(NC(=O)c2ccc(C(C)(C)C)cc2)c1`, the activity in assay [1] was 85.5%; in assay [2], 81.6%.

With `CCCCn1c(NS(=O)(=O)c2ccc(C)cc2)c(S(=O)(=O)c2ccccc2)c2nc3ccccc3nc21`, the activity in assay [1] was -5.92%; in assay [2], -15%.

Turning to `CC(C)Nc1ccc(-n2nc3ccccc3[n+]2[O-])cc1`, the activity in assay [1] was 62.5%; in assay [2], 61%.

Take `O=C1C(=Cc2ccc(F)cc2)CCc2ccccc21`: the activity in assay [1] was determined as 82.8%; in assay [2] it was 76.7%.

`Cc1occc1C(=O)O/N=C(\N)c1ccc(Cl)cc1`: the activity in assay [1] was 81.6%; in assay [2], 84.7%.

Regarding `O=C(NO)c1cc(OCC(F)(F)F)ccc1OCC(F)(F)F`, the activity was 51.1% in assay [1] and 71.4% in assay [2].

As for `CCCC(=O)Nc1ccc(C(=O)N/N=C/c2ccc[nH]2)cc1`, the activity in assay [1] was 98.5%; in assay [2], 97.8%.

Consider `CCOC(=O)c1c(C)nc2c3ccccc3ccn12`, for which the activity in assay [1] is 51.9%; in assay [2], 58.9%.

Consider `COC(=O)C12OCC34C(CC5C(C)=C(O)C(=O)CC5(C)C3C(O)C1O)OC(=O)C(OC(=O)C=C(C)C)C24` (centres undefined), for which the activity came to 91% in assay [1] and 96.2% in assay [2].

Turning to `O=c1c2[nH]c3ccc(F)cc3c2ncn1C1CCCCC1`, the figures for the activity in assay [1] and in assay [2] were 59.1% and 49.5%, respectively.

`CC(C)COCc1ccc(O)c2ncccc12`: the activity in assay [1] was determined as 38.6%; in assay [2] it was 32.1%.

Consider `O=C(NC1CCCCC1)C(c1cccnc1)N(C(=O)CCl)c1ccc(F)cc1` (centres undefined), for which the activity in assay [1] worked out at 99.2%; in assay [2], 98.8%.

Regarding `CCN(CC)c1ccc(C(=O)OCc2cc(=O)oc3cc(O)ccc23)cc1`, the activity came out at 83.8% in assay [1] and 96% in assay [2].

Consider `CNC(=O)c1cc(Oc2ccc(NC(=O)Nc3ccc(Cl)c(C(F)(F)F)c3)cc2)ccn1`, for which the activity in assay [1] turned out to be 88.9%; in assay [2] it was 63.2%.

In the case of `Cc1ccccc1CS(=O)(=O)c1ncc(Cl)c(C(=O)Nc2ccc(F)cc2)n1`, the results for the activity in assay [1] and in assay [2] were 22.5% and 24.9%, respectively.

In the case of `CC(=O)Nc1ccc(C=NNc2nnc(NN=Cc3ccc(NC(C)=O)cc3)c3ccccc23)cc1`, the activity was 68.6% in assay [1] and 67.4% in assay [2].

Regarding `C/C(=N\Nc1nc2ccccc2[nH]1)c1ccccn1`, the activity in assay [1] amounted to 51.5%; in assay [2] it was 68.5%.

As to `Cc1ccc2nc(-c3ccccn3)[nH]c2c1`, the activity was 81% in assay [1] and 83.9% in assay [2].

Regarding `Cc1cc(C(=O)COC(=O)c2cccn2C)c(C)n1Cc1ccco1`, the activity in assay [1] was 54.5%; in assay [2] it was 39.2%.

As to `O=S(=O)(c1ccccc1)c1nnn2c1nc(NC1CCN(Cc3ccccc3)CC1)c1ccccc12`, the results for the activity in assay [1] and in assay [2] were 97.9% and 48.9%, respectively.

`CCCCNC(=O)c1cn(C)c2ccc(S(=O)(=O)N3CC(C)CC(C)C3)cc2c1=O` (centres undefined): the activity in assay [1] is 42.1%; in assay [2], 41.5%.

With `Cc1ccc(-n2[nH]c(C)c(C=Nc3ccc4[nH]c(=O)[nH]c4c3)c2=O)cc1C`, the activity came out at 51.4% in assay [1] and 41.5% in assay [2].

Consider `CC(C)OC(=O)c1sc2nc(-c3ccccc3)ccc2c1N`, for which the activity in assay [1] was determined as 58.5%; in assay [2], 60.3%.

Regarding `CCN1CCN(CCNC(=O)c2ccc3c(c2)N(Cc2ccc(F)cc2)C(=O)/C(=C/c2ccccc2)S3)CC1`, the activity came to 53.4% in assay [1] and 80.5% in assay [2].

Regarding `O=C(Nc1ccc2c(c1)nc1n2CCSC1)c1ccccc1`, the values for the activity in assay [1] and in assay [2] were 69.8% and 60%, respectively.

Take `Cc1nnc(NC(=O)c2nc(S(=O)(=O)Cc3ccccc3C)ncc2Cl)s1`: the results for the activity in assay [1] and in assay [2] were 94.7% and 89.8%, respectively.

Regarding `Fc1ccc(-c2cnn3c(-c4cccs4)ccnc23)cc1`, the activity was 61.2% in assay [1] and 59.4% in assay [2].

Take `C=C1C(=O)C23CCC4C(C)(C(=O)OC)CCCC4(C)C2CCC1(O)C3` (centres undefined): the activity in assay [1] came to 95.6%; in assay [2], 98.7%.

`Cc1ccc(/C(N)=N/OC(=O)c2ccc(Cl)cc2Cl)cc1`: the activity in assay [1] was 97%; in assay [2], 96.7%.

In the case of `Cn1c(=N)n(CC(=O)c2ccccc2)c2ccccc21`, the figures for the activity in assay [1] and in assay [2] were 70.7% and 74.4%, respectively.

Regarding `Cc1ccc2nc(-c3ccc(NC(=O)CCS(=O)(=O)c4ccccc4)cc3)sc2c1`, the activity in assay [1] was 87.5%; in assay [2], 86.9%.

For the compound `CC(C)(CNC(=O)c1ccc([N+](=O)[O-])c(Cl)c1)CNC(=O)c1ccc([N+](=O)[O-])c(Cl)c1`, the activity in assay [1] turned out to be 54.5%; in assay [2] it was 60.3%.

As for `c1ccc2sc(NN=C3CCCCCC3)nc2c1`, the activity in assay [1] was 59.8%; in assay [2], 46.7%.

As for `COCCCNc1ccn2nc(-c3ccccc3)cc2n1`, the activity came to 50.1% in assay [1] and 35.5% in assay [2].

For the compound `O=C(Nc1ccc(-c2cn3ccsc3n2)cc1)C1CC1`, the results for the activity in assay [1] and in assay [2] were 75.1% and 70.2%, respectively.

Consider `Cc1cccc(CS(=O)(=O)c2ncc(Cl)c(C(=O)Nc3nnc(C(C)C)s3)n2)c1`, for which the activity was found to be 93.5% in assay [1] and 86.1% in assay [2].

With `CC(C)N(CC(=O)Nc1ccc(Cl)cc1C(F)(F)F)C(=O)CCl`, the activity in assay [1] stood at 99.4%; in assay [2], 96.2%.

With `Cc1nn(-c2ccccc2)c(Cl)c1CN(C(=O)CCl)c1ccc(Cl)cc1`, the activity in assay [1] was 99.3%; in assay [2] it was 99.6%.

As to `COc1ccc(OC)c(S(=O)(=O)Nc2ccc(-c3ccc4nncn4n3)cc2)c1`, the activity in assay [1] was determined as 57.5%; in assay [2], 59.3%.

As to `CCOc1ccc(/C=N/NC(=O)c2ccccc2NC(=O)c2ccc(OC)cc2)cc1`, the activity in assay [1] worked out at 72.6%; in assay [2], 57.7%.

With `COc1cc(C(=O)Oc2ccccc2/C=N/NC(=O)c2ccc(C)cc2)cc(OC)c1OC`, the activity turned out to be 51% in assay [1] and 52.7% in assay [2].

For `CC(C)(C)NC(=O)C(c1ccncc1)n1c(-c2ccc(C(F)(F)F)cc2)nc2ccccc21` (centres undefined), the activity was 74.4% in assay [1] and 85.8% in assay [2].

In the case of `COc1ccc(NC(=O)c2cc(-c3ccncc3)nc3ccc(Br)cc23)cc1OC`, the activity in assay [1] was determined as 4.8%; in assay [2], 51.5%.

As to `CC1(C)N=C(N)N=C(N)N1c1ccc(OCC(=O)N2CCOCC2)c(Cl)c1`, the activity turned out to be 81.6% in assay [1] and 86% in assay [2].

For the compound `N/C(=N\OC(=O)c1ccc(Cl)cc1)c1ccn[nH]1`, the activity in assay [1] was 94.7%; in assay [2], 91%.

As for `COc1ccc(C(=O)Nc2cc(C)on2)cc1`, the values for the activity in assay [1] and in assay [2] were 49.3% and 38.6%, respectively.

Regarding `NC(Cc1ccccc1)c1csc(NC(=O)Nc2ccccc2Oc2ccccc2)n1` (centres undefined), the values for the activity in assay [1] and in assay [2] were 61.5% and 78.7%, respectively.

As to `O=C(NCCOc1ccccc1)c1cccc2c1C(=O)c1ccc(Cl)cc1S2(=O)=O`, the activity in assay [1] came out at 35.6%; in assay [2], 54.2%.

For the compound `Cc1ccc2nc(-c3ccncc3)cc(C(=O)Nc3ccncc3)c2c1`, the activity in assay [1] was 19.9%; in assay [2], 6.6%.

For `Nc1nc(CCl)nc(N(c2ccccc2)c2ccccc2)n1`, the activity in assay [1] was 99.3%; in assay [2] it was 98.7%.

As to `CCCCC[C@@H](C)N1C[C@H](COCc2ccccc2)Oc2cc(N3CC[C@@H](N(C)C)C3)ccc2S1(=O)=O`, the values for the activity in assay [1] and in assay [2] were 13% and 43.6%, respectively.
